Only some compounds are listed: those with a hit (about 3.6% of all), similar ones and a draw of the others.
NPSR antag – antagonists of human neuropeptide S receptor cAMP signaling; CHO-NPSR cells, cAMP TR-FRET, antagonist mode; Potency, µM (doses to about 38.3 µM), most hits filed as inhibitors; 220,000 tested, 1% active; AID 1461; also: nearly all actives have a fitted effect of over 50% in size
IMPase Li cell – cell-permeable IMPase inhibitors with lithium potentiation; CHO-M1 cells, IP1 TR-FRET (IP-One), carbachol + lithium; 210,000 tested, 0.35% active; Potency, µM (top dose mostly 59.4 µM), usual class: inhibitors;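 also: IP1 builds up when IMPase is blocked and the TR-FRET signal falls; nearly all actives have a fitted effect of over 50% in size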
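Readout is a homogeneous TR-FRET IP1 immunoassay (Ex 320, Em 665 and 620), where raised cytosolic IP1 lowers signal. Cells were CHO-M1 treated 30 min at 37C with test compounds plus a little lithium; AC50 values came from Hill-equation fitting.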
JMJD2E inh – inhibitors of human JMJD2E histone demethylase; B2RXH2; 230,000 tested, 1.6% active; Potency, µM (series often up to 57.1 µM), usual class: inhibitors; JMJD2E catalytic domain, FDH-coupled NADH fluorescence (FDH is formaldehyde dehydrogenase); also: nearly all actives have a fitted effect of over 50% in size
Epigenetic derep – derepresses silenced GFP reporter in murine cells; murine LDR cells, GFP reporter derepression, 30 h; Potency, µM (doses to about 53.9 µM), hits mostly activators; 280,000 tested, 0.2% active; AID 1865; also: nearly all actives have a fitted effect of over 60% in size
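Reporter derepression read as number of fluorescent GFP-positive objects, 20-120 um in size, counted by laser-scanning cytometer. Mouse LDR line with an epigenetically silenced CMV-GFP locus; compound incubation 30 h, 37 C.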
Sfp PPTase inh – blocks B. subtilis Sfp PPTase activity. Biochemical Sfp PPTase activity, qHTS. AID 1490. 310,000 tested, 3.5% active. Potency, µM, usual class: inhibitors. Q9F4F7;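 also: the enzyme is Sfp with the accession as filed and its product quenches rhodamine fluorescence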
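After 15 min at room temperature with compound, 15 nM Sfp received 5 uM rhodamine-CoA plus 12.5 uM BHQ-2-ybbR (50 mM Hepes pH 7.6, 10 mM MgCl2). Rate came from the fluorescence difference over 30 min, ex 525/em 598 nm.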
GCN5L2 inh – GCN5L2 (KAT2A) acetyltransferase inhibition; GCN5L2 HAT assay, ThioGlo1 CoA-SH fluorescence; Potency, µM (doses to about 58.9 µM), hits mostly inhibitors; 390,000 tested, 0.21% active; AID 504327
Target sequence (Q92830 whole entry, looked up): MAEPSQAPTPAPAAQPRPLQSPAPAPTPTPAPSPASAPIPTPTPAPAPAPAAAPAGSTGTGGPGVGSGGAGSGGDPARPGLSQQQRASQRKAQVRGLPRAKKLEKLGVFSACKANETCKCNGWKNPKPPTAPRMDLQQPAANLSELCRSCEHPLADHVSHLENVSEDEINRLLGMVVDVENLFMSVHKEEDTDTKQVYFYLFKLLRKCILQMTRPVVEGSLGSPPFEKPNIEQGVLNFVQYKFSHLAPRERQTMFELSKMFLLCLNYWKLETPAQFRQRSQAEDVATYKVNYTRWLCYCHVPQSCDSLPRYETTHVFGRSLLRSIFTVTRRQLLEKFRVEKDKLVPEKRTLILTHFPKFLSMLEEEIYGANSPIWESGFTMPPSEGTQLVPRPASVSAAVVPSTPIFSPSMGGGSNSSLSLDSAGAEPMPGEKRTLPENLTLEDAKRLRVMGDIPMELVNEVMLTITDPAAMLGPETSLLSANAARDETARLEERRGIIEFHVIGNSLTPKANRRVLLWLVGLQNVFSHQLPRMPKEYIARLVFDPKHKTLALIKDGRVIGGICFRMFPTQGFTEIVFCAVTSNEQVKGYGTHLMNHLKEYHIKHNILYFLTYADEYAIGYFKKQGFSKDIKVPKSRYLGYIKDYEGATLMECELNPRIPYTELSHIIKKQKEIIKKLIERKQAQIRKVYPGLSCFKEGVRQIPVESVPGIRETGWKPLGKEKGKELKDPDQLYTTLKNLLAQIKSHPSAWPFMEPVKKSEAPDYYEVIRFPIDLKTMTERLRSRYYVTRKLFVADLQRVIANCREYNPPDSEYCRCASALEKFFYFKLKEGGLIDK
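GCN5L2 (20 nM) in 50mM HEPES pH 7.5, 0.1mM EDTA, 0.01% Tween-20 preincubated 15 min with compounds at room temperature. Reaction started with H3(1-25) 75uM, acetyl-CoA 70uM, ThioGlo1 50uM; CoA-thiol fluorescence (Ex340/Em540) read at 0 and 20 min.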
Hits are given with their value; n = inactive; u = inconclusive; x = not tested or not shown; [ ] = dose if it differs, or a comment. Unless noted, calls follow the shape of the dose curve; as a rule, active = well fitted curve in the direction sought with a large enough effect; inconclusive = small, poorly fitted or top-dose-only effect, or another doubt; inactive = no such curve, though single readings can be large; an effect the other way counts as inactive or inconclusive.

SMILES | NPSR antag | IMPase Li cell | JMJD2E inh | Epigenetic derep | Sfp PPTase inh | GCN5L2 inh
N#C/C(=C\c1ccc(-c2ccccc2C(=O)O)o1)c1nc2ccccc2[nH]1 | x | x | x | n | n | n
Cc1ccc2nc(-c3ccc(SCC(=O)Nc4ccc5c(c4)OCCO5)nc3)[nH]c2c1 | n | n | u | u | n | n
NNC(=S)Nc1cccc(-c2n[nH]c(=S)o2)c1 | n | x | u | n | 79µM | n
COc1ccc(N2C(S)=C(C#N)C(=O)NC2c2ccco2)cc1 (stereo unspecified) | n | n | n | n | 28µM | n
CCc1cccc2c1NC1(CCCC1)CC2C (stereo unspecified) | n | x | u | n | 56µM | n
CC(C)(C)C1CCc2c(sc(NC(=O)CCC(=O)O)c2C(=O)Nc2ccccc2C(F)(F)F)C1 (stereo unspecified) | x | x | x | n | x | u
CCOc1cc(-c2sc(Nc3cc(C)ccc3OC)n[n+]2-c2ccccc2)ccc1OC | x | x | x | x | x | n
C=C(C(C)=O)C(O)c1cccc(Br)c1 (stereo unspecified) | x | n | n | n | n | x
COc1cccc(-c2coc3ccc(Br)cc3c2=O)c1 | x | n | n | n | n | x
COc1cc(/C=C2/C(=N)N3C(=NC2=O)SN=C3S(C)(=O)=O)ccc1OS(=O)(=O)c1ccc(C)cc1 | x | x | x | x | n | u
CCc1ccc(NC(=O)CSc2nc(C)cc(COC)c2C#N)cc1 | x | x | x | n | x | n
COc1ccc2[nH]c(=O)c(CN(Cc3ccccc3OC)Cc3nnnn3CC3CCCO3)cc2c1 (stereo unspecified) | n | n | u | n | u | n
O=C(O)c1ccc(Cn2c(SCc3cc(=O)n4cc(Br)ccc4n3)nc3ccsc3c2=O)cc1 | 10µM | u | n | n | n | n
Cc1ccc(C)c(NC(=S)NC(NC(=O)N(C)C)C(Cl)(Cl)Cl)c1 (stereo unspecified) | n | n | n | n | n | n
C=CCOCC/C=C1/c2ccccc2C(OC)C1C (stereo unspecified) | x | x | x | n[10.1 µM] | n | x
COc1ccc(OC)c(S(=O)(=O)Nc2ccc(O)c(Sc3ncn[nH]3)c2)c1 | n | n | n | n | 35µM | n
S=C(NNc1ccnc2cc(Cl)ccc12)Nc1ccc(Cl)cc1Cl | n | x | u | n | 20µM | n
Cn1c(=O)[nH]c(=O)c2[nH]c(CN3CCN(Cc4ccccc4)CC3)nc21 | n | x | n | n | n | n
CNC(=S)N/N=C(\C)c1cccc([N+](=O)[O-])c1 | n | n | n | n | 56µM | n
Cc1c(Br)c([N+](=O)[O-])nn1CCCC(=O)Nc1sc2c(c1C#N)CCC2 | n | n | n | n | 22µM | n
N#Cc1c(Nc2ccc(Cl)cc2)s[nH]c1=O | n | x | n | n | 50µM | n
COc1ccc(S(=O)(=O)Nc2nnc(Cc3ccc(OC)c(OC)c3)s2)cc1 | n | n | n | n | 50.1µM | n
C=C(C(C)=O)C(O)c1ccc(C(F)(F)F)cc1 (stereo unspecified) | x | n | n | n | n | x
COc1cc(/C=N/NC(=O)c2ccc(COc3ccccc3Cl)o2)cc(Br)c1O | n | n | n | n | n | n
COc1ccc(N2CCN(Cc3cc(OC)c(O)c([N+](=O)[O-])c3)CC2)cc1 | n | n | 22.4µM | n | u | n
SMILES | NPSR antag | IMPase Li cell | JMJD2E inh | Epigenetic derep | Sfp PPTase inh | GCN5L2 inh
CC(=O)Nc1cccc(NC(=S)Nc2ccc(F)c(Cl)c2)c1 | n | n | n | n | 35µM | n
Cc1ccc(OCC(=O)Nc2sc3c(c2C(N)=O)CCCC3)c(C(C)(C)C)c1 | x | x | x | n | x | n
COC(=O)C1=C(C(=O)OC)SC(=C2C(=S)C(C)(C)N(C(=O)C(C)C)c3ccccc32)S1 | 10µM | n | n | n | u | n
COc1ccc(/C(O)=C/c2nc3ccccc3n(-c3ccccc3)c2=O)cc1 | n | n | n | 25.1µM | n | n
COCCn1nnnc1C(c1cc2cc(C)cc(C)c2[nH]c1=O)N1CCN(c2ccccc2F)CC1 (stereo unspecified) | n | n | u | n | 12.6µM | n
COc1ccc(C2=NN(c3nc(-c4ccccc4)c(CC(=O)O)s3)C(c3ccco3)C2)cc1 (stereo unspecified) | n | n | u | n | 14µM | u

Compound activity: PubChem BioAssay, National Center for Advancing Translational Sciences (NCATS)
